Reference: paper PMC7826789 (International Journal of Molecular Sciences, 2021)

Tests used:
Conditions in all cases: Compound Concentration (nM):1000
CDKL3 = tested on: CDKL3
CDKL5 = tested on: CDKL5
CHEK1 = tested on: CHEK1
CHEK2 = tested on: CHEK2
CIT = tested on: CIT
CLK1 = tested on: CLK1
CLK2 = tested on: CLK2
CLK3 = tested on: CLK3
CLK4 = tested on: CLK4
CSF1R-autoinhibited = tested on: CSF1R-autoinhibited
CSF1R = tested on: CSF1R
CSK = tested on: CSK
CSNK1A1L = tested on: CSNK1A1L
CSNK1A1 = tested on: CSNK1A1
CSNK1D = tested on: CSNK1D
CSNK1E = tested on: CSNK1E
CSNK1G1 = tested on: CSNK1G1
CSNK1G2 = tested on: CSNK1G2
CSNK1G3 = tested on: CSNK1G3
CSNK2A1 = tested on: CSNK2A1
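Also: KINOMEscan scanMAX binding as percent activity remaining versus control; lower means stronger binding.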

Structure (SMILES) | Percent Control (CDKL3) | Percent Control (CDKL5) | Percent Control (CHEK1) | Percent Control (CHEK2) | Percent Control (CIT) | Percent Control (CLK1) | Percent Control (CLK2) | Percent Control (CLK3) | Percent Control (CLK4) | Percent Control (CSF1R-autoinhibited) | Percent Control (CSF1R) | Percent Control (CSK) | Percent Control (CSNK1A1L) | Percent Control (CSNK1A1) | Percent Control (CSNK1D) | Percent Control (CSNK1E) | Percent Control (CSNK1G1) | Percent Control (CSNK1G2) | Percent Control (CSNK1G3) | Percent Control (CSNK2A1)
NS(=O)(=O)c1ccc(N/N=C2\C(=O)Nc3ccc(Cl)cc32)cc1 [GW280670X] | 100% | 100% | 100% | 100% | 100% | 100% | 100% | 100% | 96% | 60% | 100% | 100% | 100% | 100% | 100% | 93% | 100% | 100% | 100% | 81%
COC(=O)Nc1nc2ccc(Oc3ccc(NC(=O)Nc4cc(C(F)(F)F)ccc4F)cc3)cc2s1.Cl [GW693917A] | 15% | 38% | 95% | 76% | 1.8% | 42% | 100% | 82% | 100% | 86% | 2.3% | 70% | 92% | 83% | 100% | 98% | 96% | 100% | 94% | 91%
COc1ccc2cc(-c3c(-c4ccncc4)nc(-c4ccc(S(C)(=O)=O)cc4C)n3C)ccc2c1 [SB-633825] | 86% | 82% | 88% | 100% | 100% | 96% | 87% | 97% | 62% | 66% | 93% | 98% | 55% | 85% | 86% | 69% | 90% | 81% | 100% | 82%
CN(C)CCNC(=O)Nc1ccc(N(C)c2ccnc(Nc3ccc(CS(C)(=O)=O)cc3)n2)cc1.Cl [GW830900A] | 100% | 100% | 100% | 93% | 100% | 85% | 94% | 99% | 100% | 41% | 0.6% | 98% | 85% | 79% | 93% | 88% | 90% | 96% | 95% | 78%
COc1ccc(COc2ccc(Cc3cnc(N)nc3N)cc2OC)cc1 [GW632580X] | 90% | 84% | 91% | 100% | 80% | 100% | 91% | 100% | 100% |  |  | 87% | 86% | 100% | 100% | 100% | 88% | 88% | 100% | 90%
COc1ccccc1-c1cc(/C=C2\C(=O)Nc3ncc(Br)cc32)cc(Br)c1O [GW442130X] | 93% | 88% | 100% | 79% | 89% | 100% | 67% | 84% | 85% | 100% | 100% | 100% | 100% | 100% | 94% | 79% | 100% | 94% | 100% | 66%
NS(=O)(=O)c1ccc(N/N=C2\C(=O)Nc3ccc(C(=O)NCCc4c[nH]cn4)cc32)cc1 [GW300660X] | 100% | 36% | 100% | 64% | 100% | 72% | 5.5% | 100% | 76% | 90% | 100% | 100% | 100% | 89% | 100% | 100% | 100% | 100% | 100% | 27%
C/C(Nc1ccc(S(N)(=O)=O)cc1)=C1/C(=O)Nc2ccccc21 [GW335962X] | 94% | 100% | 93% | 51% | 86% | 98% | 78% | 98% | 100% | 40% | 100% | 86% | 97% | 67% | 87% | 100% | 88% | 85% | 99% | 57%
Cc1cc(O)cc(C)c1/C=C/c1cncc(C(N)=O)c1 [GW435821X] | 100% | 100% | 100% | 99% | 98% | 89% | 100% | 100% | 74% | 87% | 34% | 80% | 100% | 100% | 100% | 86% | 100% | 100% | 100% | 90%
